Assay outcomes as filed in PubChem BioAssay.
Cycloheximide cs = Cycloheximide Counterscreen for Small Molecule Inhibitors of Shiga Toxin; max response, %; AID 2314, 2010; cell reporter, cycloheximide protein synthesis inhibition counterscreen; 300,000 tested, 12% active; in the data active means max response mostly above about 13%, no sharp cut-off; inactive means mostly below about 14%; further: read at 38.3 µM for the half of the compounds with a filed dose; 0% is about no effect
Pf growth 96h = Primary qHTS for delayed death inhibitors of the malarial parasite plastid, 96 hour incubation | P. falciparum luciferase reporter growth, 96 h | Potency, µM (highest dose often 28.7 µM), without a hit: top-dose activity change, negative = inhibition, hits mostly inhibitors | 320,000 tested, 6.9% active; further: potency means the concentration at half of the fitted maximal effect; on the % scale 0 is the no-effect control and ±100 the full control effect
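Two parasite generations (96 h, 37 C, 5% CO2) of compound exposure in infected erythrocytes (0.05% parasitemia, 2% hematocrit). Luciferase-reporter P. falciparum; decreased luminescence indicates inhibited growth, aimed at apicoplast-acting delayed death.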
Pf growth 48h = Primary qHTS for delayed death inhibitors of the malarial parasite plastid, 48 hour incubation | 310,000 tested, 5.9% active | Potency, µM (titrated, usually from 28.7 µM), for inactives: at the top dose activity change, negative = inhibition, most hits filed as inhibitors | P. falciparum luciferase growth in erythrocytes, 48 h; further: potency means the concentration at half of the fitted maximal effect; on the % scale 0 is the no-effect control and ±100 the full control effect
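A one-generation exposure of luciferase-tagged malaria parasites in RPMI 1640/Albumax erythrocyte culture, 37 C and 5% CO2. Inhibition is inferred from decreased luminescence after adding detection reagent.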
Shiga toxin inh = A qHTS for Small Molecule Inhibitors of Shiga Toxin. Vero cells, Shiga toxin protein synthesis inhibition reporter. 290,000 tested, 9.2% active. inhibition, % at 38.7 µM; in the data active means inhibition mostly above about 28%, no sharp cut-off; inactive means mostly below about 43%; further: 0% is about no effect
NS1 inh = qHTS Assay for Inhibitors of Influenza NS1 Protein Function; Potency, µM (titrated, usually from 46.1 µM), without a hit: top-dose activity, positive = more growth; 270,000 tested, 0.4% active; calls by dose curve; further: potency means the concentration at half of the fitted maximal effect; actives are rising curves; nearly all actives have a fitted effect of over 50% in size
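A cell-based growth assay was used: compounds that relieve NS1-induced slow growth of budding yeast raise OD600. Assay medium was yeast nitrogen base with ammonium sulphate and -URA supplement, pH 6.0, with 2% galactose.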
* = called active by the depositor; i = inactive; ? = inconclusive; · = no result given; + = active, no number; [ ] = remark or other dose. The list is not random: actives were taken first. Their share in the collection is about 21%. Unless noted, the call rests on the fitted dose curve; in most records, active means well fitted inhibition curve with a large enough effect; inconclusive means small, poorly fitted or top-dose-only effect, or another doubt; inactive means no such curve, though single readings can be large or run the other way.

SMILES	Cycloheximide cs	Pf growth 96h	Pf growth 48h	Shiga toxin inh	NS1 inh
COC(=O)N1C(=O)[C@](c2ccccc2)(C2CCCC2)N1C(=O)OC	19*	-8%	17%	14	-4%
O=C(c1ccccc1SCc1ccc(F)cc1)N1CCOCC1	7	34%	-18%	-2	0%
Cc1ccc2c(c1)nnn2C1CCN(CC(=O)Nc2ccc(F)cc2)CC1	1	?	?	-4	-2%
O=C(NN1C(=O)C2C3C=CC(C4CC34)C2C1=O)c1cccc(Cl)c1 (stereo not given)	48*	?	-4%	132*	1%
COc1ccc(C2c3c(c(C)c(C)oc3=O)Oc3c(C)c(C)oc(=O)c32)cc1	·	10%	30%	·	·
C[C@H](O)C(N)C(=O)O (stereo not given in full)	-4	·	·	-9	·
COc1ccc2nc(SCC(=O)Nc3ccc4c(c3)OCCO4)[nH]c2c1	57*	?	146%	80*	?
Cc1nnc(N(C)C(=O)c2ccncc2)s1	-2	16%	-6%	-18	2%
COc1cc(C2c3c(-c4cc(C)cc(C)c4O)n[nH]c3C(=O)N2CCCO)cc(OC)c1OC (stereo not given)	-3	-3%[5.75 µM]	?	-1	-10%
Cn1c(=O)c(Oc2ccc(F)cc2)c(O)c2ccccc21	-4	-23%	-9%	-4	-3%
O=C(Nc1cccc(C(F)(F)F)c1)C1CCN(S(=O)(=O)c2ccc(N3CCCC3=O)cc2)CC1	6	13µM*	?	9	?
CCCN1C(=O)c2[nH]nc(-c3cc(Cl)c(C)cc3O)c2C1c1ccc(O)c(OC)c1 (stereo not given)	-1	10µM*	?	-7	10%
CCCCC(=O)NCCNC(=O)c1cc(OCC(F)(F)F)ccc1OCC(F)(F)F	1	·	?	-11	2%
COc1ccc(OC)c(NC(=O)CSc2nnnn2-c2ccc3c(c2)OCO3)c1	1	36%	?	3	7%
NC(=O)c1ccsc1NC(=O)CSc1ccccc1F	36*	9.3µM*	98%	175	-60%
CC(=O)NCCC(=O)Nc1cc(S(=O)(=O)N2CCCCC2)ccc1N1CCCCC1	·	1.2µM*	1.2µM*	·	·
COc1cc([C@@H]2c3cc4c(cc3[C@@H](OC)[C@H]3COC(=O)[C@H]23)OCO4)cc(OC)c1O	1	12µM*	10µM*	5	-14%
O=C(N/N=C(\c1ccccc1)c1cccnc1)c1cc(O)ccc1O	-2	16%	5%	-12	1%
O=C(Nc1ccc(O)c2c(=O)cc(-c3ccccc3Cl)oc12)c1ccc(Br)cc1	-2	·	·	-5	·
O=C1CCCc2nn(-c3ccccc3)c(-c3ccncc3)c21	-3	?	-21%	-13	?
CCOc1ccc(Oc2ccc(Cl)cc2N)cc1	24*	31%	19%	29*	·
O=C(NCc1ccc(Cl)cc1)C1CCN(S(=O)(=O)c2ccc(N3CCCC3=O)cc2)CC1	3	13µM*	-18%	17	12%
COC(=O)N1C(=O)[C@](c2ccc(Cl)cc2)(C(C)C)N1C(=O)OC	7	9%	-1%	4	-15%
O=C(O)CCC1CCCC1	-3	·	·	-11	·
COc1ccc([C@]23Cc4ccccc4C(O2)C2=C(CC4(CCCCC4)OC2=O)O3)cc1	37*	?	?	+	14%
SMILES	Cycloheximide cs	Pf growth 96h	Pf growth 48h	Shiga toxin inh	NS1 inh
COc1ccccc1CNC(=O)C1CCN(S(=O)(=O)N2CCCCC2)CC1	0	-9%	0%	-6	0%
Cc1c(/N=C(\[O-])Nc2ccc(Br)cc2)sn[n+]1C	47*	317%	149%	95*	-1%
O=C(/C(N=Nc1cccc(C(F)(F)F)c1)=C(/O)c1cccs1)C(F)(F)F	35*	5.2µM*	?	66*	-59%
CC1Oc2ccccc2C=C1/C=N/NC(=O)c1ccccc1 (stereo not given)	18	?	2.9µM*	25	-14%
Fc1ccc2c(c1)nnn2C1CCN(Cc2nnnn2C2CCCCC2)CC1	-4	-8%	?	-12	-6%
O=S(=O)(Nc1ccc(O)c(Sc2nc3ccccc3s2)c1)c1ccc(Cl)cc1	-4	?	5%	-5	-116%
CCOc1ccc(NS(=O)(=O)c2ccc(C(=O)NC3CCC(O)CC3)cc2)cc1 (stereo not given)	·	-15%	-9%	·	·
COc1cc2c(cc1OC)C1O[C@](c3ccsc3)(C2)OC2=C1C(=O)OC1(CCCCC1)C2	-1	1.3µM*	?	i	5%
Cc1cccc(N(CC(O)CON=C2c3ccccc3-c3ccccc32)S(C)(=O)=O)c1 (stereo not given)	1	13µM*	·	-16	12%
COc1cc([C@@H]2c3cc4c(cc3[C@H](O)[C@H]3COC(=O)[C@H]23)OCO4)cc(OC)c1OC	-3	1.1µM*	15µM*	-16	-2%
COc1cc2c(cc1OC)C1O[C@](c3ccsc3)(C2)Oc2cc(-c3ccccc3)oc(=O)c21	-1	1.5µM*	?	i	13%
CN(c1ccccc1)S(=O)(=O)c1cc(C(=O)OCC(N)=O)ccc1Cl	-1	-1%	-14%	-4	·
COC(=O)C(NS(=O)(=O)c1ccc(N2CCCC2=O)cc1)c1ccccc1 (stereo not given)	14	?	12%	-29	-2%
Cc1cccc(NS(=O)(=O)c2cccc(C(=O)N3CCCC(C(F)(F)F)C3)c2)c1 (stereo not given)	·	-2%	-11%	·	·
CC(NC(=O)C1CCCN(C(=O)c2ccc(Cl)cc2)C1)c1cccc(C(F)(F)F)c1 (stereo not given)	·	?	13µM*	·	·
CCOC(=O)c1c(C)nc2sc3c(=O)n(-c4ccc(C(C)=O)cc4)nnc3c2c1-c1ccc(Cl)cc1	-2	6%	0%	-11	-6%
O=C1CC2(CCN(C(=O)C3CC(=O)N(c4ccccc4)C3)CC2)Oc2ccccc21 (stereo not given)	·	9.3µM*	?	·	·
O=[N+]([O-])c1ccc(NCCNc2ccc(Cl)nn2)cc1	0	-17%	·	-18	-4%
COC(=O)C1=C(c2ccc(OC(F)(F)F)cc2)C[C@@H]2CC[C@H]1N2C(=O)NCCc1ccccc1	·	?	3.7µM*	·	·
CC(=O)/C(N=Nc1cccc(C(F)(F)F)c1)=C(\C)O	1	0%	-11%	11	·
C=C(C)C(=O)N1CC2(CC(c3cccc(NC(=O)CC)c3)=NO2)C[C@H]1C(N)=O (stereo not given in full)	1	45%	79%	-4	?
CC(C)OP(=O)(c1ccc(N(C)C)cc1)C(O)c1cccnc1 (stereo not given)	-1	?	-21%	26	-1%
O=S(=O)(c1cccc2nsnc12)N1CCN(Cc2ccccc2)CC1	-4	?	16%	-1	2%
CCCOc1c(Br)cc(C2C3=C(CCCC3=O)N(CC)C3=C2C(=O)CCC3)cc1OC	-8	0%	?	-5	·
COc1ccccc1N(CC(=O)NCCN1CCOCC1)S(=O)(=O)c1ccccc1	-3	-27%	31%	8	5%
CS(=O)(=O)N(CC(O)CON=C1c2ccccc2-c2ccccc21)c1ccc(F)cc1 (stereo not given)	2	?	?	-15	-2%
Fc1ccccc1C1c2[nH]c3ccccc3c2CCN1Cc1ccoc1 (stereo not given)	-1	-24%	?	-9	-1%
